Assay results reported in PubChem BioAssay (NCI).
Compounds without any hit were thinned out: in the full panel of roughly 83,000, 20% have a hit.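 Note: values are percent growth. 100 is the growth of untreated cells, values between 100 and 0 indicate rising inhibition; between -100 and 0 indicates cell death.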 Values without a mark were called inactive. Active and inactive are the calls of the source. How the source made its calls: active means growth percent below 10; inactive means the rest.

Tests used:
Experiment in all cases: NCI-60 one-dose screen, 48 h (100 = growth as untreated, 0 = no growth, -100 = all killed)
Conditions in all cases: 10 µM unless noted
[1] = test system: DU-145 prostate
[2] = test system: K-562 leukemia
[3] = test system: MALME-3M melanoma
[4] = test system: MDA-MB-231 breast
[5] = test system: RXF 393 renal
[6] = test system: SF-268 CNS
[7] = test system: SF-295 CNS
[8] = test system: SF-539 CNS
[9] = test system: UACC-257 melanoma
[10] = test system: M14 melanoma
[11] = test system: HCT-15 colon
[12] = test system: HT29 colon
[13] = test system: SNB-75 CNS
[14] = test system: SNB-19 CNS
[15] = test system: U251 CNS
[16] = test system: PC-3 prostate
[17] = test system: SK-MEL-5 melanoma
[18] = test system: UACC-62 melanoma
[19] = test system: LOX IMVI melanoma
[20] = test system: SK-MEL-28 melanoma

In the case of COC(=O)c1cc(O)c2c(c1C(=O)OC)C[C@H]1[C@@H]3CC=C4C[C@@H](O)CC[C@]4(C)[C@H]3CC[C@]21C, the growth [1] is reported as 79%, the growth [2] is reported as 20% and the growth [3] is reported as 28.3%. For the same molecule, the growth [4] was 2.21% (active), the growth [5] was -60.6% (active) and the growth [6] was 66.8%. The growth [7] was -14.5% (active), the growth [8] was 8.9% (active) and the growth [9] was 14.3%. For the same molecule, the growth [10] was 11.6%, the growth [11] was 24.6% and the growth [12] was 16.2%. The growth [13] was 62.2%, the growth [14] was 66.9% and the growth [15] was 37.5%. The growth [16] was 41.3%, the growth [17] was 1.59% (active) and the growth [18] was 40.9%. For the same molecule, the growth [19] was 9.77% (active) and the growth [20] was 46.3%.
O=C(Nc1ccccc1)Nc1ccc(C(=O)/C=C/c2ccc(N3CCCC3)cc2)cc1 showed a growth [1] of 94.7%, a growth [2] of 77.2% and a growth [3] of 79.1%. It also gave a growth [4] of 56.8%, a growth [5] of 58.8% and a growth [6] of 57.6%. It also gave a growth [7] of 73.4%, a growth [8] of 78.7% and a growth [9] of 51.4%. It also gave a growth [10] of 101%, a growth [11] of 56.8% and a growth [12] of 69.5%. For the same molecule, the growth [13] was 41%, the growth [14] was 68% and the growth [15] was 66%. The growth [16] was 59.9%, the growth [17] was 45% and the growth [18] was 42.2%. The growth [19] was 85.6% and the growth [20] was 51.1%.
With Cc1ccc(S(=O)(=O)NCCCNc2nccc(-c3c(-c4cccc(F)c4)nc4occn34)n2)cc1 the growth [1] was 73.8%, the growth [2] was 36.7% and the growth [3] was 64.6%. For the same molecule, the growth [4] was 64%, the growth [5] was 77.7% and the growth [6] was 61.6%. The growth [7] was 100%, the growth [8] was 95.1% and the growth [9] was 91.5%. It also gave a growth [10] of 57%, a growth [11] of 73.4% and a growth [12] of 27.8%. The growth [13] was 73.5%, the growth [14] was 90.7% and the growth [15] was 70.6%. It also gave a growth [16] of 44.3%, a growth [17] of 67.2% and a growth [18] of 58.6%. For the same molecule, the growth [19] was 57.9% and the growth [20] was 95.9%.
With C=C(C)[C@@H]1CC[C@]2(C(=O)NCCCN)CC[C@]3(C)[C@H](CC[C@@H]4[C@@]5(C)CC[C@H](O)C(C)(C)[C@@H]5CC[C@]43C)[C@@H]12 the growth [1] was -100% [100 µM] (active), the growth [2] was 1.1% [100 µM] (active) and the growth [3] was -18.8% [100 µM] (active). The growth [4] was -47.8% [100 µM] (active), the growth [5] was -42.3% [100 µM] (active) and the growth [6] was -16.9% [100 µM] (active). For the same molecule, the growth [7] was -26.4% [100 µM] (active), the growth [8] was -36.2% [100 µM] (active) and the growth [9] was -46.7% [100 µM] (active). For the same molecule, the growth [10] was 5.07% [100 µM] (active), the growth [11] was -22.1% [100 µM] (active) and the growth [12] was 3.9% [100 µM] (active). The growth [13] was -51.6% [100 µM] (active), the growth [14] was -29.5% [100 µM] (active) and the growth [15] was -13.8% [100 µM] (active). The growth [16] was -53.8% [100 µM] (active), the growth [17] was -23.9% [100 µM] (active) and the growth [18] was -22.6% [100 µM] (active). The growth [19] was 1.37% [100 µM] (active) and the growth [20] was -31.4% [100 µM] (active).
In the case of C[C@]12CCc3c(ccc4cc(O)ccc34)[C@@H]1CC[C@H]2O, the growth [1] is reported as 104%, the growth [2] is reported as 94.9% and the growth [3] is reported as 101%. The growth [4] was 88.3%, the growth [5] was 97.2% and the growth [6] was 91.4%. The growth [7] was 84.9%, the growth [8] was 91% and the growth [9] was 102%. For the same molecule, the growth [10] was 101%, the growth [11] was 93.4% and the growth [12] was 104%. For the same molecule, the growth [13] was 89.2%, the growth [14] was 87.2% and the growth [15] was 101%. For the same molecule, the growth [16] was 88.8%, the growth [17] was 101% and the growth [18] was 61.4%. The growth [19] was 96.4% and the growth [20] was 99.3%.
COc1c(B(O)O)cccc1-c1nc2ccc3[nH]ncc3c2c2c1CCC2 showed a growth [1] of 63.3%, a growth [2] of 77.9% and a growth [3] of 98.4%. The growth [4] was 40.7%, the growth [5] was 4.27% (active) and the growth [6] was 65.9%. It also gave a growth [7] of 86.9%, a growth [8] of 54.7% and a growth [9] of 111%. It also gave a growth [10] of 65%, a growth [11] of 54.7% and a growth [12] of 63.8%. The growth [13] was 32.7%, the growth [14] was 82.3% and the growth [15] was 66.1%. It also gave a growth [16] of 60.2%, a growth [17] of 52.4% and a growth [18] of 57.6%. For the same molecule, the growth [19] was 53.3% and the growth [20] was 86.3%.
Work on C[N+](C)(C)c1ncnc2[n-]cnc12 yielded a growth [1] of 99%, a growth [2] of 101% and a growth [3] of 98.3%. It also gave a growth [4] of 86.5%, a growth [5] of 97% and a growth [6] of 91%. For the same molecule, the growth [7] was 88.7%, the growth [8] was 89.5% and the growth [9] was -29.9% (active). The growth [10] was 89.9%, the growth [11] was 104% and the growth [12] was 104%. For the same molecule, the growth [13] was 82.1%, the growth [14] was 91.2% and the growth [15] was 91.6%. The growth [16] was 92%, the growth [17] was 90.1% and the growth [18] was 83.2%. It also gave a growth [19] of 75.5% and a growth [20] of 94.6%.
Work on CSc1nc2c(c(=O)n1C)C1(C(=O)N(Cc3ccccc3)c3ccccc31)c1c(nc(SC)n(C)c1=O)N2 yielded a growth [1] of 92.7%, a growth [2] of 89.8% and a growth [3] of 94%. For the same molecule, the growth [4] was 77.6%, the growth [5] was 88.3% and the growth [6] was 97.2%. The growth [7] was 85.3%, the growth [8] was 106% and the growth [9] was 75.1%. It also gave a growth [10] of 99.7%, a growth [11] of 84% and a growth [12] of 86.2%. For the same molecule, the growth [13] was 99%, the growth [14] was 91.5% and the growth [15] was 77.5%. The growth [16] was 44.9%, the growth [17] was 93% and the growth [18] was 93.6%. It also gave a growth [19] of 101% and a growth [20] of 104%.
With COc1ccc(C2CC(c3ccc4ccccc4c3)=NN2c2nc(O)c(C3=c4cc(OC)ccc4=NC3=O)s2)cc1 (stereo not given) the growth [1] was 1.32% (active), the growth [2] was 0.0361% (active) and the growth [3] was -61.7% (active). The growth [4] was -54.7% (active), the growth [5] was -66.3% (active) and the growth [6] was -32.5% (active). For the same molecule, the growth [7] was -59% (active), the growth [8] was -27.9% (active) and the growth [9] was -52.5% (active). For the same molecule, the growth [10] was -67.1% (active), the growth [11] was -29.1% (active) and the growth [12] was -57.3% (active). For the same molecule, the growth [13] was -57.1% (active), the growth [14] was -14.2% (active) and the growth [15] was -92% (active). For the same molecule, the growth [16] was -71.1% (active), the growth [17] was -93.3% (active) and the growth [18] was -56% (active). The growth [19] was -77.6% (active) and the growth [20] was -48.5% (active).
Molecule O=C1Nc2ccccc2/C1=C/C(=O)c1ccc(N2CCOCC2)cc1 has a growth [1] of 74%, a growth [2] of 75% and a growth [3] of 75.9%. It also gave a growth [4] of 88.4%, a growth [5] of 92.2% and a growth [6] of 86.5%. It also gave a growth [7] of 99.1%, a growth [8] of 90.8% and a growth [9] of 95.7%. The growth [10] was 99.7%, the growth [11] was 93% and the growth [12] was 83.4%. The growth [13] was 90.5%, the growth [14] was 93.9% and the growth [15] was 81.9%. It also gave a growth [16] of 84.6%, a growth [17] of 101% and a growth [18] of 83.2%. The growth [19] was 88.9% and the growth [20] was 107%.
In the case of COc1ccc(C2CC(c3cc(OC)c(OC)c(OC)c3)=NN2C(C)=O)cc1OCC(=O)Nc1nc2ccc(C(F)(F)F)cc2s1 (stereo not given), the growth [1] is reported as 48.5%, the growth [2] is reported as 83.8% and the growth [3] is reported as 68.7%. The growth [4] was 44.8%, the growth [5] was 33.5% and the growth [6] was 71.3%. For the same molecule, the growth [7] was 61.4%, the growth [8] was -32.9% (active) and the growth [9] was 67.1%. The growth [10] was 68%, the growth [11] was 76.2% and the growth [12] was 79.8%. The growth [13] was 37%, the growth [14] was 74.2% and the growth [15] was 67%. The growth [16] was 67.8%, the growth [17] was 15.1% and the growth [18] was 52.5%. The growth [19] was 32.5% and the growth [20] was 65.5%.
O=C(Nc1ccc(Cl)c(C(F)(F)F)c1)Nc1ccc(-c2cccnc2)cc1N1CCC(CO)CC1 gave a growth [1] of 53.2%, a growth [2] of 15.1% and a growth [3] of 43.1%. For the same molecule, the growth [4] was -17.5% (active), the growth [5] was 26.2% and the growth [6] was 47.6%. The growth [7] was 17.8%, the growth [8] was 18.9% and the growth [9] was 40.2%. For the same molecule, the growth [10] was 24.1%, the growth [11] was 14.8% and the growth [12] was 9.16% (active). The growth [13] was 85.4%, the growth [14] was 29.1% and the growth [15] was 21%. The growth [16] was 12.4%, the growth [17] was 11.3% and the growth [18] was 37%. For the same molecule, the growth [19] was 26.6% and the growth [20] was 32.3%.
O=C(O)CSCc1nnc2n(Cc3ccccc3)c(=O)c3c4c(sc3n12)CCCC4 gave a growth [1] of 114%, a growth [2] of 78.6% and a growth [3] of 112%. It also gave a growth [4] of 83.5%, a growth [5] of 88.5% and a growth [6] of 112%. It also gave a growth [7] of 57.9%, a growth [8] of 101% and a growth [9] of 104%. It also gave a growth [10] of 158%, a growth [11] of 101% and a growth [12] of 111%. For the same molecule, the growth [13] was 87.4%, the growth [14] was 97.3% and the growth [15] was 102%. The growth [16] was 101%, the growth [17] was 103% and the growth [18] was 75.4%. It also gave a growth [19] of 88.1% and a growth [20] of 131%.
Molecule Cc1cccc(C[C@H](NC(=O)Nc2ccc(Cl)cc2F)C(=O)N[C@@H]2C(=O)N3C[C@H](OC(=O)CCN(C)C)C[C@H]3C(=O)N3CCCC[C@H]3C(=O)N[C@@H](C)C(=O)N3C[C@H](C)C[C@H]3C(=O)O[C@H]2C)c1 has a growth [1] of 23.7%, a growth [2] of 15.8% and a growth [3] of 27.1%. The growth [4] was 1.21% (active), the growth [5] was 18.7% and the growth [6] was 24.8%. The growth [7] was 7.95% (active), the growth [8] was 35.6% and the growth [9] was 16.3%. For the same molecule, the growth [10] was 16.5%, the growth [11] was 64.8% and the growth [12] was 5.77% (active). For the same molecule, the growth [13] was 13.5%, the growth [14] was 21.3% and the growth [15] was 22.9%. The growth [16] was 16.7%, the growth [17] was 6.65% (active) and the growth [18] was 13.4%. The growth [19] was 23.9% and the growth [20] was 25.8%.
